Activity calls are given as the source filed them. Calls come from the whole dose curve; as a rule, active = well fitted curve in the direction sought with a large enough effect in the repeat runs; inconclusive = weak or mixed curves; inactive = flat fitted curve, though single readings scatter.
assay: qHTS assay to test for compound auto fluorescence at 535 nm (green) in HEK293 cells (AID 720680); settings: green autofluorescence 485/535 nm; series mostly up to 91.3 µM; fluorescence, % of fluorescein: at the top concentration
Excerpt: U.S. Tox21 Program National Center for Advancing Translational Sciences [NCATS] NIH Chemical Genomics Center [NCGC] U.S. Environmental Protection Agency [EPA] National Institutes of Environmental Health Sciences [NIEHS] National Toxicology Program [NTP] U.S. Food and Drug Administration [FDA] Tox21 Assay Overview: Compound auto fluorescence often interferes with screening of the compound library against various biological targets and signaling pathways. Some of these compounds may have fluorophoric properties. Such properties may interfere with the assay outputs resulting in false positives and/or negatives. To decrease such complications and ensure the compound activities are relevant in terms of biological response, the Tox21 10K compound library was screened for auto fluorescence. From the fluorophores used as reporter signals in our screening assays, the auto fluorescence equivalencies of compounds against three fluorophores have been evaluated: Triamterene, Fluorescein and Rose Bengal sodium for blue, green and red fluorescence, respectively. The fluorescence intensities were measured using Excitation/Emission wavelengths at 405/460nm, 485/535nm and 540/590nm for blue, green and red labels, respectively. This assay includes the green fluorescence data.
Tox21 Assay Protocol Summary: 2,000 HEK293 cells in 5 uL of culture medium containing 10% dialyzed FBS per well were dispensed into black wall/clear bottom 1536-well plates using a Multidrop Combi Dispenser (Thermo Scientific). The assay plates were incubated for 4-5 hr at 37C to allow cell attachment to the well bottom, followed by the transfer of 23 nL compound or DMSO vehicle by a pintool work station (Kalypsys, San Diego, CA). After the assay plates were incubated overnight at 37C and 5% CO2, fluorescence intensities in the assay plates were measured by an Envision (PerkinElmer, Shelton, CT) plate reader using three labels for measuring blue, green and red fluorescence at […] 460, 535 and 590nm respectively.
% is set by controls: 0 for no effect and ±100 for the full control effect.

| SMILES | fluorescence, % of fluorescein | outcome |
| --- | --- | --- |
| CN1C[C@H]2c3ccccc3Oc3ccc(Cl)cc3[C@@H]2C1 | -0.0488% [at 46 µM] (inactive) | – |
| C#C[C@]1(O)CC[C@H]2[C@@H]3CCc4cc(OC5CCCC5)ccc4[C@H]3CC[C@@]21C | 0.102% [at 46 µM] (inactive) | – |
| CN(Cc1ccc(C(C)(C)C)cc1)Cc1cccc2ccccc12 | – | inactive |
| Cc1[nH]c(C)c(Cl)c(=O)c1Cl | 0.0167% [at 46 µM] (inactive) | – |
| O=C1c2ccccc2S(=O)(=O)N1CCCCN1CCN(c2ncccn2)CC1 | 0.0179% [at 46 µM] (inactive) | – |
| COc1ccc(-c2nc3ccc(C4=NNC(=O)CC4C)cc3[nH]2)cc1 (stereo not given) | 0.0191% [at 46 µM] (inactive) | – |
| CCC(Cl)CCC(Cl)C(Cl)CC(Cl)C(Cl)C(Cl)CCl (stereo not given) | 0.0341% (inactive) | – |
| C[C@H](CCC(=O)O)[C@H]1CC[C@H]2[C@@H]3CC[C@@H]4C[C@H](O)CC[C@]4(C)[C@H]3C[C@H](O)[C@]12C | – | inactive |
| ClCCOCCOCCCl | 0.0248% (inactive) | – |
| CNCCCN1c2ccccc2CCc2ccccc21 | -0.0036% [at 18.6 µM] (inactive) | – |
| CCCCCC[C@@H](O)C/C=C\CCCCCCCC(=O)OC | -0.0811% (inactive) | – |
| Nc1ccc(S(=O)(=O)Nc2ccccc2)cc1 | -0.043% [at 46 µM] (inactive) | – |
| O=C(Nc1ccc(S(=O)(=O)N2CCOCC2)cc1)c1cc(Cl)ccc1NS(=O)(=O)c1ccc(Cl)s1 | -0.0778% [at 46 µM] (inactive) | – |
| NC(=O)C(c1ccccc1)(c1ccccc1)[C@@H]1CCN(CCc2ccc3c(c2)CCO3)C1 | 0.0505% [at 46 µM] (inactive) | – |
| C=C(C)C(=O)OCC | -0.0167% [at 95.7 µM] (inactive) | – |
| OCCNCc1ccccc1 | 0.0485% (inactive) | – |
| COc1ccc(C(=O)Nc2nc3ccccc3c(NCc3ccccc3)c2C#N)cc1 | 0.0037% (inactive) | – |
| CCCCNc1ccc(C(=O)OCCOCCOCCOCCOCCOCCOCCOCCOCCOC)cc1 | -0.0088% [at 18.6 µM] (inactive) | – |
| O=C(NCCO[N+](=O)[O-])c1cccnc1 | -0.0137% [at 46 µM] (inactive) | – |
| CCOC(=O)Cc1cccc2ccccc12 | 0.0678% (inactive) | – |

| SMILES | fluorescence, % of fluorescein | outcome |
| --- | --- | --- |
| CC(C)(O)c1ccc(CNC(=O)c2cccnc2Oc2ccc(F)cc2)cc1 | 0.183% (inactive) | – |
| CC(=O)c1ccc2c(c1)N(CCCN(C)C)c1ccccc1S2 | -0.246% [at 18.6 µM] (inactive) | – |
| O=C(O)CC(=O)C(=O)O | -0.0949% (inactive) | – |
| CCN(CC)CCNc1ccc(CNC=O)c2sc3ccc(OC)cc3c(=O)c12 | -0.179% (inactive) | – |
| NCC(=O)O | -0.0191% [at 46 µM] (inactive) | – |
| CN(C)CCCN1c2ccccc2Sc2ccccc21 | -0.0365% [at 18.6 µM] (inactive) | – |
| CCO[C@H](Cc1ccc(OCCc2ccc(OS(C)(=O)=O)cc2)cc1)C(=O)O | -0.0694% [at 46 µM] (inactive) | – |
| O=CC1CC=CCC1 (stereo not given) | 0.136% (inactive) | – |
| CCOC(=O)C(F)(F)F | 0.0232% (inactive) | – |
| COC(=O)C1=C(C)NC(COC(N)=O)=C(C(=O)OC(C)C)C1c1cccc(Cl)c1Cl (stereo not given) | -0.116% [at 46 µM] (inactive) | – |
| CO[C@@H]1[C@H](OC(=O)/C=C/C=C/C=C/C=C/C(=O)O)CC[C@]2(CO2)[C@H]1[C@@]1(C)O[C@@H]1CC=C(C)C | – | inactive |
| c1ccc(C(O[C@H]2CCCN(CCc3ccc4c(c3)OCO4)C2)c2ccccc2)cc1 | -0.0338% [at 46 µM] (inactive) | – |
| C1CCCNCCC1 | -0.0607% (inactive) | – |
| CCCCC(CC)CN1C(=O)C2C3C=CC(C3)C2C1=O (stereo not given) | -0.0313% (inactive) | – |
| CCCCO | – | inactive |
| O=C1C(O)=C(O)C(=O)C(O)=C1O | -0.174% [at 46 µM] (inactive) | – |
| O=C1OC(CN2CCOCC2)CN1/N=C/c1ccc([N+](=O)[O-])o1 (stereo not given) | -0.416% [at 18.6 µM] (inactive) | – |
| NCC(=O)CCC(=O)O | -0.0266% [at 46 µM] (inactive) | – |
| COc1ccnc(CS(=O)c2nc3ccc(OC(F)F)cc3[nH]2)c1OC (stereo not given) | 0.0476% [at 46 µM] (inactive) | – |
| O=C(OCCCCCCOC(=O)c1ccccc1)c1ccccc1 | 0.115% (inactive) | – |

From PubChem BioAssay (Tox21)
